From PubChem BioAssay
A selection: hits, their analogues and other compounds. The true share with any hit is near 2.9%.
Pol iota inh: blocks human DNA polymerase iota activity; 1% of 390,000 active; Potency, µM (highest dose often 115 µM), inactives show top-dose activity, negative = inhibition, hits mostly inhibitors; Pol iota fluorescent replication assay, 10 min; Q9UNA4; AID 588590; further: potency means the concentration at half of the fitted maximal effect
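Pol iota at 10 nM preincubated 15 min with compounds at room temperature; reaction started with fluorescent substrate, 50 nM final. Fluorescence read kinetically at 0 and 10 min; buffer-only wells as negative control.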
POLH inh: DNA polymerase eta (human) inhibition | Q9Y253 | recombinant Pol eta, fluorescent DNA replication assay | 1.2% of 390,000 active | Potency, µM (highest dose often 114 µM), inactives show at the highest dose activity change, negative = inhibition, usual class: inhibitors; further: potency means the concentration at half of the fitted maximal effect; on the % scale 0 is the no-effect control and ±100 the full control effect
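Pol eta (10 nM) was preincubated with compounds for 15 min at room temperature, after which fluorescent replication substrate (50 nM final) was added to start the reaction. Fluorescence was read kinetically at 0 and 10 min.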
ALOX12 inh: inhibitors of human 12S-lipoxygenase ALOX12. P18054. 1.1% of 580,000 active. purified 12hLO, xylenol orange hydroperoxide absorbance. AID 1671190. Potency, µM (series often up to 108 µM), without a hit: at the top dose activity change, negative = inhibition, most hits filed as inhibitors; further: potency means the concentration at half of the fitted maximal effect; on the % scale 0 is the no-effect control and ±100 the full control effect
Target sequence (P18054 whole entry, looked up): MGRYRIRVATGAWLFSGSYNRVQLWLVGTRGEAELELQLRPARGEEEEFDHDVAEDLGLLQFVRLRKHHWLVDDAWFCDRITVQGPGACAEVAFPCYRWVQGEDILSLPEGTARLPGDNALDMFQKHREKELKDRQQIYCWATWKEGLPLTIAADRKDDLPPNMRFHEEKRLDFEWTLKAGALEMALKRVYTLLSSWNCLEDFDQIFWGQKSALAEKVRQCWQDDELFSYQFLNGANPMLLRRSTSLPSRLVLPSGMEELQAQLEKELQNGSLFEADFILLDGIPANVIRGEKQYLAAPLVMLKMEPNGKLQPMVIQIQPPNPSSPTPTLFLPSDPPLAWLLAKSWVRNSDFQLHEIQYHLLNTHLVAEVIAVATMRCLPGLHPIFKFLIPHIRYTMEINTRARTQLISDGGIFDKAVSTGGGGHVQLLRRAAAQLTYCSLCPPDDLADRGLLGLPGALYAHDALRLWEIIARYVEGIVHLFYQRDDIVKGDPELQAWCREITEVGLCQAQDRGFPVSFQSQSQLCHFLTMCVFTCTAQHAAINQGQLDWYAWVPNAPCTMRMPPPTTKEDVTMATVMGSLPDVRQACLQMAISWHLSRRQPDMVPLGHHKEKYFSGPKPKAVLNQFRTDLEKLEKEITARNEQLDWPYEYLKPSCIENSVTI
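Purified human 12hLO (150 nM final) in 25 mM Hepes, 0.01% Triton X-100, pH 7.0 was preincubated 15 min at room temperature with compound. Then 40 uM arachidonic acid was added, 30 min. Hydroperoxide was read by Fe-XO absorbance ratio 573/405 nm.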
Pol beta inh: blocks human DNA polymerase beta activity; P06746; Potency, µM (highest dose often 114 µM), inactives show top-dose activity change, negative = inhibition, actives largely listed as inhibitors; AID 485314; Pol beta primer extension/strand displacement, fluorescence kinetic; 1.3% of 340,000 active; further: potency means the concentration at half of the fitted maximal effect; on the % scale 0 is the no-effect control and ±100 the full control effect
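Reaction started by 50 nM substrate onto compound-treated Pol beta (10 nM, 15 min preincubation, room temperature); plates read at 0 min and 10 min. Normalized concentration-effect data fitted by four-parameter Hill equation.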
PI5P4K alpha inh: PI5P4K alpha (human) kinase inhibition | max response, % | PI5P4Kalpha enzyme, ADP-Glo luminescence, 60 min; hits give low values | 1.2% of 330,000 active | P48426 | AID 652105; active means max response of -50% or lower; inconclusive means between -30% and -50%; inactive means -30% or higher; further: value at the top dose of about 77 µM; on the % scale 0 is the no-effect control and ±100 the full control effect
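ADP-Glo luminescence end-point read after a 60 min room-temperature kinase reaction of PI5P4Kalpha plus substrate, initiated with ATP at 5 microM final. Buffer: 0.038 M HEPES pH 7.4, EGTA, 0.1% CHAPS, 5% DMSO.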
Pol kappa inh: blocks human DNA polymerase kappa activity; Q9UBT6; purified Pol kappa, fluorescent DNA synthesis assay, 10 min; Potency, µM (series often up to 107 µM), inactives show at the highest dose activity, negative = inhibition, actives largely listed as inhibitors; 0.53% of 400,000 active; AID 588579; further: potency means the concentration at half of the fitted maximal effect; on the % scale 0 is the no-effect control and ±100 the full control effect
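10 nM Pol kappa preincubated 15 min at room temperature with compounds, then reaction started with substrate at 50 nM final. Fluorescence read kinetically at 0 and 10 min; buffer-only wells served as negative control.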
* = called active by the depositor; ? = inconclusive; nt = not tested or not shown; ! = a repeat was not active; [ ] = another dose, or the depositor's remark. Unless noted, the call rests on the fitted dose curve; in most records, active means well fitted inhibition curve with a large enough effect; inconclusive means small, poorly fitted or top-dose-only effect, or another doubt; inactive means no such curve, though single readings can be large or run the other way.

SMILES	Pol iota inh	POLH inh	ALOX12 inh	Pol beta inh	PI5P4K alpha inh	Pol kappa inh
Cc1ccc(CSC2=Nc3ccccc3C3=NC(CCC(=O)NCc4ccco4)C(=O)N23)cc1 (centres undefined)	27%	7%	?	1%	-10	-10%
C/C(=N/Nc1ccc(S(N)(=O)=O)cc1[N+](=O)[O-])c1ccc(Cl)cc1	nt	nt	-42%	nt	nt	nt
O=C(/C=C/c1ccc(-c2ccc(Cl)cc2Cl)o1)c1ccccc1	nt	nt	1.6µM*	nt	nt	nt
CCNC(=O)NC(=O)C(C)Sc1cccc2cccnc12 (centres undefined)	nt	nt	-28%	nt	nt	nt
COC(=O)c1ccc(C2/C(=C(\O)c3cccc(OC)c3)C(=O)C(=O)N2c2ccccn2)cc1 (centres undefined)	nt	nt	1.1µM*	nt	nt	nt
COc1ccc(OCC(=O)Nc2cc(-c3ccccc3)no2)cc1	nt	nt	3%	nt	nt	nt
Cc1noc(C)c1-c1nccc(N2CCNCC2)n1	nt	nt	?	nt	nt	-5%[60.1 µM]
CCCNC(=O)CN1CCN(c2ccc(NC(=O)c3ccc(OC)cc3)cc2C(=O)O)CC1	-2%	-1%	?	-28%	nt	-3%[60.1 µM]
CCCCN(CCCC)CCNC(=O)Cn1nc(CC)n2c(cc3sc(C)cc32)c1=O	25µM*	-10%	-3%	45%	nt	-6%
CCSc1nc(-c2ccco2)ccc1C#N	?	?	6.3µM*	?	-73*	-32%
CCc1ccc(OCc2ccc(C(=O)O)cc2)cc1	nt	nt	22%	nt	nt	nt
c1ccc(CNc2c(-c3cccc(SC4CCCCC4)c3)nc3ccccn23)cc1	?	-7%	14µM*	nt	1	-8%
NNc1nc2ccc(F)cc2s1	21%	-13%	6.3µM*	8%	3	7%
Cc1ccc(N2C(=O)c3ccccc3C2=O)cc1	65%	-6%	0%	29%	10	3%
O=C(C1=C(O)C(=O)N(CC2CCCO2)C1c1cccnc1)c1ccco1 (centres undefined)	14%	0%	?	19%	11	-9%
O/N=C(/c1cc(F)c(F)c(F)c1)c1ccc(O)cc1O	nt	nt	-44%	nt	nt	nt
CCCOc1cccc(-c2cc(C(=O)NNC(=S)NCC)c3ccccc3n2)c1	20%	-27%	25µM*	5%	nt	-11%
CCOC(=O)c1c(NC(=O)CSc2nnc(C)c(=O)[nH]2)sc2c1CCCC2	-10%	-6%	8%	?	-11	-2%
CCn1cc(-c2cc(C(=O)O)c3ccccc3n2)c(C)n1	0%	?	13µM*!	11%	0	-8%
O=C(Nc1ncccn1)C1CCCN1S(=O)(=O)c1ccc(Cl)c(Cl)c1 (centres undefined)	16%	79µM*	-2%	17%	nt	-7%[60.1 µM]
COc1ccc(/C=C2\SC(=O)N(CCCC(=O)Nc3ccc(C(=O)O)cc3)C2=O)cc1OC	-4%	-21%	18%	1%	-9	-3%
N/C(=N\c1nc2c(c(=O)[nH]1)CCC2)Nc1cccc2ccccc12	9%	-9%	-30%	4%	nt	1%
CN(C)S(=O)(=O)c1ccc(=O)n(Cc2ncc(-c3ccc(F)cc3)o2)c1	nt	nt	-9%	nt	nt	nt
O=C(Cc1c[nH]c2ncc(-c3ccccc3)cc12)NCc1ccncc1	nt	nt	-7%[176 µM]	nt	nt	nt
CC(NCc1ccco1)c1ccccc1 (centres undefined)	nt	nt	2%	nt	nt	nt
SMILES	Pol iota inh	POLH inh	ALOX12 inh	Pol beta inh	PI5P4K alpha inh	Pol kappa inh
CSc1nc2c(c(=O)[nH]1)C(c1ccccc1Cl)CC(=O)N2 (centres undefined)	30%	-3%	-2%	19%	2	3%
CC(=O)c1ccc(-c2cnc3c(NC=O)cc(-c4ccc(N5CCN(C)CC5)cc4)cn23)cc1	nt	nt	-15%	nt	-51*	nt
C=C(CCC(=O)c1ccccc1)C(=O)c1ccccc1	?	16µM*	-15%	?	0	4%
O=C(Nc1cccc(C(=O)O)c1)/C(=C\c1ccco1)NC(=O)c1ccccc1Cl	?	-13%	-19%	2%	?	35µM*
COCCNc1ncnc2ccc(-c3ccccc3C)cc12	nt	nt	28µM*	nt	nt	-1%[60.1 µM]
O=C(Cc1cccc2ccccc12)Nc1cc(Cl)ccc1C(=O)O	7%	-1%	18µM*!	3%	-4	-5%
C=C(C)Cn1c(NCCOC)nc2c1c(=O)n(C)c(=O)n2C	nt	nt	-51%	nt	nt	nt
CCC(C)[C@H](NC(=O)NCc1ccccc1)C(=O)OC (some centres undefined)	nt	nt	3%	nt	nt	nt
Cc1cccc(C)c1NC(=O)Cc1cccs1	?	?	-19%	40µM*	?	-14%
COc1ccc(Cl)cc1-c1n[nH]c(=S)n1Cc1ccccc1	22%	-14%	-16%	-2%	-1	3%
O=C(CCc1ncc(-c2ccccc2F)o1)Nc1ccccc1N1CCOCC1	nt	nt	8%	nt	nt	nt
CC(C)c1cc(=O)oc2cc(OCC(=O)NCCc3ccccc3)ccc12	nt	nt	30%	nt	nt	nt
Fc1ccc(CSc2nc3ccccc3[nH]2)cc1	71µM*	-2%	11%	77%	nt	-4%
CCn1c(SCc2nc3sc(C(=O)O)c(C)c3c(=O)[nH]2)nnc1-c1ccc(Cl)cc1	70%	?	-15%	?	-56*	-22%
O=C(O)c1ccc2c(c1)C(=O)N(CCc1ccccc1)C2=O	24%	-24%	14%	19%	-65*	-13%
N#Cc1c(NC(=O)CN2CCCCC2)sc2c1CCC2	?	28µM*	?	?	-25	-12%
CC(=O)Nc1cc(-c2ccc(CO)cc2)cn2c(-c3ccc(F)cc3)cnc12	nt	nt	45µM*	nt	-23	nt
COc1ccc(/C=c2\sc3nc(-c4ccccc4OC)nn3c2=O)c(OC)c1	7%	?	-15%	-24%	-5	-9%
O=C(NC(=S)Nc1nc2c(s1)CCCC2)c1ccccc1	20%	-17%	-7%	?	0	-16%
O=C1CN(C(=O)C2CCN(c3nc4ccccc4o3)CC2)CCN1	nt	nt	-8%	nt	nt	nt
CCOc1cc(/C=C/C(=O)c2ccccc2Cl)cc(Cl)c1O	nt	nt	35µM*	nt	nt	nt
O=C(O)CCCN1C(=O)/C(=C\c2ccccc2OCc2ccccc2)SC1=S	?	79µM*	?	?	-1	-14%
CCNC(=O)NC(=O)C(C)OC(=O)c1cc(-c2ccco2)nc2ccccc12 (centres undefined)	nt	nt	13µM*	nt	nt	nt
CC(=O)Nc1cc(-c2ccc(F)cc2)cn2c(-c3ccc(F)cc3)cnc12	nt	nt	?	nt	-8	nt
COc1ccc(/C=C(/C(=O)N2CCCCC2C(=O)O)c2ccc(OC)c(OC)c2)cc1 (centres undefined)	79µM*	-1%	-13%	nt	2	4%
CC1(C)C2CC=C(/C=N/NC(=S)NCc3ccccc3)C1C2 (centres undefined)	nt	nt	35µM*	nt	nt	nt
CCC(NC(=O)c1ccc2nc(-c3ccc(F)cc3)cn2c1)c1cccnc1 (centres undefined)	nt	nt	65%	nt	nt	nt
CC(NC(=S)NC(=O)c1ccccc1Br)c1ccccc1 (centres undefined)	-20%	-17%	?	3%	-56*	-5%
